# Source: PubChem BioAssay (several laboratories)
# Bead autofluor: flagged as autofluorescent in microsphere protease counterscreen | compound autofluorescence counterscreen, microsphere flow cytometry; stronger effect = higher value | fluorescence intensity (no concentration beside the values) | actives 3.1% (n = 360,000) | AID 624483; in the data active = fluorescence intensity above about 16000; inconclusive = no clear call, values can overlap the other calls
# MazEF act: MazEF (E. coli) toxin RNase activation; P0AE70; actives 0.32% (n = 350,000); FAM/BHQ RNA-DNA oligo cleavage fluorescence, 5 h; activation, % at 20 µM; in the data active = activation above about 50%
# Vc quorum ag: induces V. cholerae light production without autoinducers. actives 0.16% (n = 350,000). V. cholerae BH1578 lux reporter, luminescence, 6 h. activation, % at 18.7 µM. AID 588436; in the data active = activation mostly above about 9.7%, no sharp cut-off; inconclusive = no clear call, values can overlap the other calls; inactive = mostly below about 3.7%
# Anthrax LF inh2: inhibitors of Bacillus anthracis lethal factor protease. actives 0.12% (n = 360,000). inhibition, % at 10 µM. P15917. AID 588501. multiplex microsphere protease cleavage assay, LF; also: plate controls were buffer without enzyme for full effect and enzyme alone for no effect
# Target sequence (P15917 whole entry, looked up): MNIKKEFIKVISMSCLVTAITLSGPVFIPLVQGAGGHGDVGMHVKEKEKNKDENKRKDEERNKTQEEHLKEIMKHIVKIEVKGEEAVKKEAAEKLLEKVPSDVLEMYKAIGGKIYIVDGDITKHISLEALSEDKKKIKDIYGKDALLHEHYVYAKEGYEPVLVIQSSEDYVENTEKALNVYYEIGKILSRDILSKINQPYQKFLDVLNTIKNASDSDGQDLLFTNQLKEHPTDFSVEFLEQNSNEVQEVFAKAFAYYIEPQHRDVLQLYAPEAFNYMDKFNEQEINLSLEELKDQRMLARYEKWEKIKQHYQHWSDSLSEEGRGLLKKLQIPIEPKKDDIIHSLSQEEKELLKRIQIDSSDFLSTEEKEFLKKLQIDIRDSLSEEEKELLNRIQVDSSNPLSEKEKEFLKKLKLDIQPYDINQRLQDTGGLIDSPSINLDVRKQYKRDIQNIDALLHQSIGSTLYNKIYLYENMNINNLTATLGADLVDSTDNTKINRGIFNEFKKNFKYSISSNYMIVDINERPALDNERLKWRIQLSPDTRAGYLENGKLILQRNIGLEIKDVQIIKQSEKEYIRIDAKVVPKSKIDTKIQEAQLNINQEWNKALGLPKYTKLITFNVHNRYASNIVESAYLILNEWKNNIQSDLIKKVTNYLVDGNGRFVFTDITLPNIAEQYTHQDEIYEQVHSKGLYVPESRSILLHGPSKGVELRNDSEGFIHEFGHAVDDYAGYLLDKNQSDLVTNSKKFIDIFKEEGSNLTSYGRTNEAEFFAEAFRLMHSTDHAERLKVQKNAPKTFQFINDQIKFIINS
# BoNT-F LC inh: blocks Botulinum neurotoxin F light chain protease; Multiplex microsphere protease cleavage assay, flow cytometry; inhibition, % at 10 µM; actives 0.22% (n = 360,000); in the data active = inhibition above about 35%, passing the limit was not always enough; inconclusive = no clear call, values can overlap the other calls; also: plate controls were buffer without enzyme for full effect and enzyme alone for no effect
# BoNT A protease: blocks Botulinum neurotoxin A light chain protease; inhibition, % at 10 µM; actives 0.17% (n = 360,000); multiplex microsphere protease substrate cleavage, flow cytometry; also: plate controls were buffer without enzyme for full effect and enzyme alone for no effect
# Starred values were filed as active, the others as inactive; i = inactive; ? = inconclusive; · = no result given. Sampled rows, rich in hits. Any-hit rate of the full collection: about 3.9%. Rule as the data show it, unless noted: active = inhibition above about 30%; inconclusive = no clear call, values can overlap the other calls; inactive = below that.
SMILES,Bead autofluor,MazEF act,Vc quorum ag,Anthrax LF inh2,BoNT-F LC inh,BoNT A protease
C=CCc1c(C)c(C#N)c2nc3ccccc3n2c1NCCN(C)C,3231,-2.2,-0.6,2.3,-3.7,0.9
CCCC(=Nc1ccc(N)cc1)C1=C(O)C(C(=O)OC)C(C)(C)CC1=O (stereo not given),23098*,-9.2,-1.8,-1.3,0.2,?
Cc1ccc(S(=O)(=O)c2nc(NCc3ccc4c(c3)OCO4)sc2Cl)cc1,25130*,-9.1,-0.2,1.0,-0.1,2.7
CCOC(=O)/C=C1\CC(=O)Nc2nonc2N1,22714*,8.9,i,0.8,1.3,1.2
CN(C)CCCNC1=CC(=O)OC12CCCCC2,3181,-3.6,i,-0.8,3.5,-1.6
CSCCC(NC(=O)c1ccco1)C(=O)OCC(=O)N1c2ccccc2NC(=O)C1(C)C (stereo not given),6681,5.0,-0.7,-1.5,-6.4,-1.1
Cc1c([C@@H]2C[C@H]3CN(Cc4cccc(Cl)c4)C(=O)[C@]34CCCN24)cnn1C,8790,-8.2,-0.5,-1.1,-1.3,-1.3
CCC(=O)c1ccc(OCC(O)CN2CCN(c3ccc(F)cc3)CC2)cc1 (stereo not given),19445*,1.1,i,-2.4,4.9,2.7
CCOC(=O)c1c(C)[nH]c(C(=O)N2CCC(C(=O)OCC)CC2)c1C,5836,-9.3,0.5,9.9,28.8,6.1
Fc1ccc2c(c1)[C@H]1OCC[C@H]1[C@@H](c1ccco1)N2,23934*,8.4,-12.5,-24.4,-5.7,-1.8
CCCCC1(C)NC(=O)N(CC(=O)Nc2ccc(Cl)cc2C)C1=O (stereo not given),2941,4.6,i,-2.4,7.0,0.6
COC(=O)c1ccc(-n2cncn2)c([N+](=O)[O-])c1,?,4.1,-0.2,-11.9,-3.1,-1.8
COc1ccc(NC(=O)c2oc3ccccc3c2NC(=O)C2CC2)c(OC)c1,5321,-1.0,-0.3,9.9,10.3,9.0
CNc1nc(SCC(=O)Nc2ccccc2)nc(N2CCOCC2)n1,5263,5.8,0.5,1.7,7.5,-1.0
CCOC(=O)c1c(C)[nH]c(C(=O)CSc2ccc(Cl)cc2)c1C,16362*,-0.6,-2.6,-23.5,-1.2,?
COc1cc(CC(=O)Nc2nccs2)cc(OC)c1OC,22884*,5.4,i,-3.3,-3.7,?
CC1=C(C(N)=O)C(c2ccc(Cl)cc2Cl)n2ncnc2N1 (stereo not given),21777*,-5.1,-3.0,-0.7,-1.8,-0.4
Cn1c(-c2ccc3c(c2)OCO3)cnc1NCc1ccc(Cl)cc1,21164*,4.2,i,-10.6,-4.1,-1.8
CCCCC(=O)OCc1cn(-c2ccc(Cl)cc2)nn1,22405*,2.0,i,-0.8,-0.3,1.1
CCOc1cc(NC(=S)NCC2CCCO2)c(OCC)cc1NC(=O)c1ccccc1 (stereo not given),24364*,5.9,i,-3.4,-2.7,-1.2
COc1ccc(S(=O)(=O)Nc2ccccc2SC)cc1C,23520*,2.9,i,-1.1,-0.7,-0.8
CC[C@]12c3[nH]c4ccc(OC)cc4c3CCN1C(=O)C(CC(=O)NCCN1CCOCC1)C[C@@H]2C(=O)N1CCN(C(=O)c2ccco2)CC1 (stereo not given in full),3941,7.5,-0.7,-2.1,-17.4,-0.8
Cc1ccc(S(=O)(=O)N2CCOCC2)cc1NC(=O)CSc1nnnn1C1CC1,4006,2.6,-0.2,-6.4,1.3,0.1
CCn1c(SCC(=O)c2ccc(Br)cc2)nnc1C(C)NC(=O)Cc1ccc(OC)cc1 (stereo not given),17649*,1.3,-0.2,-9.7,-5.2,-4.5
CCN1CCc2c(sc(NC(=O)c3ccc(C(=O)c4ccccc4)cc3)c2C(N)=O)C1,6112,273.9*,0.8,5.5,-6.2,-0.3
SMILES,Bead autofluor,MazEF act,Vc quorum ag,Anthrax LF inh2,BoNT-F LC inh,BoNT A protease
Cc1ccc(Nc2c([N+](=O)[O-])cc(C(=O)N3CC(=O)Nc4ccccc43)cc2[N+](=O)[O-])c(C)c1,2763,10.3,1.4,-6.7,-6.9,-0.7
COc1ccc(OC)c(-c2csc3nnc(SCC(=O)Nc4ccc(NC(C)=O)cc4)n23)c1,20934*,0.3,-0.4,-1.0,-3.4,-0.7
COc1ccc(-c2[nH]n(-c3ccc([N+](=O)[O-])cc3)c(=O)c2C=NCc2ccncc2)cc1,2186,2.7,0.2,-0.8,-7.7,1.1
CCc1ccc(NC(=S)N2CCN(S(=O)(=O)c3ccccc3)CC2)cc1,6008,-1.4,i,-0.3,3.0,-1.1
CCOC(=O)c1c(N)sc2c(NC(C)=O)cccc12,·,5.4,i,·,·,·
CC(=O)c1c(C)[nH]c(C(=O)OCC(=O)c2ccc3c(c2)NC(=O)CO3)c1C,7517,-24.6,i,2.0,-0.6,0.1
COc1ccc(NC2c3ncccc3C(=O)N2Cc2ccccc2)c(OC)c1 (stereo not given),8556,-0.3,i,-7.5,-48.6,-2.4
O=C1C(C=NCCCN2CCCC2=O)=C(O)c2ccccc21,19393*,1.1,-2.0,-2.3,0.1,1.2
O=S(=O)(Nc1ccccc1OC(F)F)c1ccc(S(=O)(=O)N2CCCC2)cc1,3732,-7.6,i,8.2,9.3,-2.0
CCC(=O)Nc1nnc(SCC(=O)NCCc2ccc(OC)c(OC)c2)s1,4216,-0.9,-0.2,-5.5,-4.5,-0.1
O=C1Nc2ccccc2OC1CC(=O)N1CCN(c2cccc(C(F)(F)F)c2)CC1 (stereo not given),21735*,-5.4,-2.0,2.2,0.9,1.9
CC[n+]1c(/C=C/C=C/N(C(C)=O)c2ccccc2)sc2ccccc21,6377,154.0*,12.5,?,?,?
CCOc1ccc(N2C(=O)C3ON(C)C(c4ccc([N+](=O)[O-])cc4)C3C2=O)cc1 (stereo not given),4181,7.3,i,8.6,6.9,0.5
COC(=O)C1=C(C)Nc2sc(C(N)=O)c(N)c2C1c1ccncc1 (stereo not given),1985,1.1,-0.4,-1.8,-4.1,0.1
O=C(CSc1nnc(Cn2c(=O)sc3ccccc32)n1CCc1ccccc1)N1CCOCC1,16901*,5.0,-0.4,-0.1,2.2,-1.3
CCCn1ncc(OC)c(Cl)c1=O,21990*,-2.3,-0.5,-11.2,2.2,3.1
CCOCc1c(C(=O)Nc2ccccc2N2CCN(C)CC2)oc2ccccc12,6641,-1.1,-0.6,0.2,5.1,-1.7
CC(C)CNC(=O)c1ccc(-c2ccc(F)c(F)c2)c2ccoc12,3031,·,-0.4,-1.8,-8.0,-0.3
Cc1cc(C(=O)CSc2nc(N)cc(=O)[nH]2)c(C)n1CC1CCCO1 (stereo not given),3989,8.2,i,-0.9,0.4,0.3
COc1cc(C2=NOC(C(=O)Nc3ccc(C)cc3)C2)cc(OC)c1OC (stereo not given),19324*,-1.7,0.7,-1.6,1.3,2.1
Cc1c(N2C(=O)SC(CC(=O)O)C2=O)c(=O)n(-c2ccccc2)n1C (stereo not given),3379,-0.3,36.3*,-1.9,-0.5,-0.7
O=C(Nc1ccc2c(c1)OCO2)c1nn(-c2ccccc2)c(=O)c2ccccc12,3897,8.5,5.9,-3.1,8.4,-0.2
CCOC(=O)C1=C2NC(=O)c3ccccc3N2C(=O)C1,4418,132.1*,i,-4.2,-1.9,-0.3
N#Cc1nc(COc2ccc(F)cc2)oc1N1CCN(Cc2ccccc2)CC1,4287,-3.2,-1.0,-9.3,-7.0,0.1
